Source: PubChem
tim10-1 inh – growth inhibitors of tim10-1 mutant yeast; S. cerevisiae tim10-1 ts strain growth, BacTiter-Glo, 24 h; inhibition, % at 20 µM; hit rate 2.2% among 330,000;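 active means inhibition of at least 40%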;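 further: mutant grown at 25 °C; 0% = DMSO wells with yeast and 100% = wells holding no yeast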
MPTP block – permeability transition pore inhibition; isolated mouse mitochondria, Ca2+ swelling absorbance, 30 min; inhibition, % at 10 µM; hit rate 1.4% among 360,000;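 active means inhibition of 50% or more, scaled per plate between neutral and stimulator controls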;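 further: 0% = DMSO wells given calcium and 100% = 1 mM EGTA wells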
tim23-1 inh – tim23-1 yeast growth inhibition. S. cerevisiae tim23-1 growth, BacTiter-Glo luminescence, 24 h. inhibition, % at 20 µM. hit rate 1.3% among 330,000;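 active means growth inhibition of the mutant yeast at or above 50%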;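 further: temperature-sensitive mutant grown at 25 °C; plate controls were DMSO-treated mutant yeast for no effect and medium wells lacking yeast for full effect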
TIM10 inh – growth inhibitors of TIM10 yeast strain; S. cerevisiae TIM10 strain growth, BacTiter-Glo luminescence, 24 h; inhibition, % at 10 µM; hit rate 1.4% among 330,000;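 active means inhibition of 40% or more at the single tested concentration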;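 further: wild-type TIM10 isogenic control strain grown at permissive 25 °C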
Mdm2 MdmX PPI – disrupts the human Mdm2-MdmX interaction. O15151+Q00987. SaOS-2 split-luciferase Mdm2/MdmX complementation, luminescence. inhibition, % at 8 µM. hit rate 3% among 330,000;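 active means inhibition of at least 50% at 8 µM in the primary screen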
Target sequence (O15151 whole entry, looked up): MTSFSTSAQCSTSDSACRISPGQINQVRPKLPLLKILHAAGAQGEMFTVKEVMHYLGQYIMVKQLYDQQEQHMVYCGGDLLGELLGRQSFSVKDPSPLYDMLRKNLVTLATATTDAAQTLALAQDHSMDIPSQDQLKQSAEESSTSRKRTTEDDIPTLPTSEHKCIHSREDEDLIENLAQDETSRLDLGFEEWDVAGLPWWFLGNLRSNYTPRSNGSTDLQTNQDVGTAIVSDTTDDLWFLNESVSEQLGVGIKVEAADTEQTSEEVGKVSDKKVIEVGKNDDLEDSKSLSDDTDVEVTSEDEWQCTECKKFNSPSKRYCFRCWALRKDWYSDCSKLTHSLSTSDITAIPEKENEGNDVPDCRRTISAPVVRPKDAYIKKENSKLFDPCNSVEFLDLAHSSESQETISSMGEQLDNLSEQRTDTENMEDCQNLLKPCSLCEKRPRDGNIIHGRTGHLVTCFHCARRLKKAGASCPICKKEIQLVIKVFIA
Target sequence (Q00987 whole entry, looked up): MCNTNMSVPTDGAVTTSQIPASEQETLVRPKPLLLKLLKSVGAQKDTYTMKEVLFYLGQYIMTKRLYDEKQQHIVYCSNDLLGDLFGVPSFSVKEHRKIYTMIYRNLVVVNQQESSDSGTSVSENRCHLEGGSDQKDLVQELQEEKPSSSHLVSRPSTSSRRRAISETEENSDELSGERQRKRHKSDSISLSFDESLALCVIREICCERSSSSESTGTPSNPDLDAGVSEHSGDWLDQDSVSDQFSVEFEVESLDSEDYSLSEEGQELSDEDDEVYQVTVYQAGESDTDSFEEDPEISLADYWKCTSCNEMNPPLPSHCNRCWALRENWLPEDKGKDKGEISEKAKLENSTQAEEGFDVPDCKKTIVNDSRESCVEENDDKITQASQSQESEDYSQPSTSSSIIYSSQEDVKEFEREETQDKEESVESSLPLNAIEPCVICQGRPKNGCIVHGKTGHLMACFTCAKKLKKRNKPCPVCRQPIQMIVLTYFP
Mdm2-MdmX conf – confirmation of human Mdm2/MdmX interaction inhibitors; shares compounds with Mdm2 MdmX PPI; Mdm2-MdmX binding, luminescent assay; inhibition, % at 8 µM; hit rate 55% among 10,000; AID 489028; in the data active means inhibition above about 40%
FLuc counter – counter-screen for Mdm2/MdmX inhibitors: full-length luciferase; inhibition, % at 8 µM; hit rate 77% among 6,200; shares compounds with Mdm2 MdmX PPI; SaOS-2 full-length luciferase counterscreen, luminescence;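 active means mean inhibition at 8 µM reaching about 37%, which flags the compound as non-specific, limit read from the data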;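 further: p53-null SaOS-2 cells with luciferase driven by a doxycycline-inducible promoter; compound on cells about two nights before reading with doxycycline added after day one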
Numbers without * were called inactive; x = no result shown. In the library only some 6.3% were active in any assay of this set; here they are far more common.

SMILES	tim10-1 inh	MPTP block	tim23-1 inh	TIM10 inh	Mdm2 MdmX PPI	Mdm2-MdmX conf	FLuc counter
CCN(CC)CCN(C(=O)c1ccc(C(=O)c2ccccc2)cc1)c1nc2ccc(OC)cc2s1	19.0	1.6	24.7	21.2	-26.4	x	x
Cc1ccc(C(=O)Nc2nc3ccccc3[nH]2)cc1	-20.3	-1.7	8.9	4.5	64.0*	48.8*	57.5*
O=C(CCl)c1cc2c3c(c1)CC(=O)N3CCC2	2.9	-1.1	48.3	20.9	77.0*	55.8*	12.1
CCc1cccc(C)c1NC(=O)COC(=O)Cc1ccccc1	x	-0.2	x	x	x	x	x
CC(C)[C@H](NC(=O)c1ccc(Cl)cc1Cl)C(=O)OCc1nc2ccsc2c(=O)[nH]1	x	0.7	x	x	x	x	x
Nc1cc(-c2ccc(Br)cc2)nn1Cc1ccccc1	x	0.9	x	x	x	x	x
COc1ccc(CNC(=O)CNC(C)c2ccc(F)cc2)cc1 (centres undefined)	8.1	-0.5	4.9	-5.6	16.5	x	x
Cc1occc1C(=O)O/N=C(\N)c1ccccc1	28.0	0.6	44.0	24.3	72.0*	-1.6	x
COc1cc(/C=C2\N=C(c3ccccc3)NNC2=O)cc(OC)c1OC	-6.2	-0.7	-3.9	-3.3	61.0*	53.6*	63.5*
COc1cc(OC)c(C(=O)O/N=C(\N)c2ccccc2)cc1OC	32.2	0.7	22.1	16.4	56.9*	4.0	x
CC(C)C[C@H](NC(=O)c1[nH]cnc1C(=O)Nc1ccc(CNC(=O)OC(C)(C)C)cc1)C(=O)OCc1ccccc1	18.4	-2.3	15.4	19.7	26.3	x	x
Nc1ccn([C@@H]2O[C@H](C(=O)Nc3ccc(Oc4ccccc4)nc3)[C@@H](O)[C@H]2O)c(=O)n1	x	-2.7	x	x	x	x	x
Cc1ccccc1C(=O)N1CCN(c2ccc(NC(=O)c3ccc([N+](=O)[O-])o3)cc2)CC1	24.6	0.8	24.1	39.7	71.8*	76.0*	90.5*
Cc1cc(C)n(-c2nc(NCCN(C)C)c3c4c(sc3n2)CCCC4)n1	-2.4	-2.4	-44.2	-3.2	99.7*	88.8*	21.3
CCN(c1ccccc1)S(=O)(=O)c1ccc(C(=O)N(CCCN(C)C)c2nc3c(C)cccc3s2)cc1	32.1	1.9	27.1	10.9	27.4	x	x
CCOC(=O)N1CCC2(CC1)NC(=O)c1ccccc1N2	x	-0.3	x	x	x	x	x
NC[C@H](Cc1ccccc1)NCCCCC1CCCCC1	1.4	0.2	3.3	3.5	-14.4	x	x
CN(C)CCCn1c(=O)n(C2CCCCC2)c(=O)c2c3c(sc21)CCCCC3	17.6	1.2	3.6	18.5	89.7*	72.2*	66.1*
COc1ccc(C(=O)Nc2ccc3nc(N4CCN(C)CC4)cc(C)c3c2)c(OC)c1	3.1	-0.7	21.1	15.2	36.9	x	x
C/C(=N\Nc1ccc(S(N)(=O)=O)cc1[N+](=O)[O-])c1cccnc1	-4.6	-0.8	-9.8	-20.6	58.2*	0.6	x
O=C(c1nn2c(C(F)(F)F)cc(-c3ccco3)nc2c1Br)N1CCCc2ccccc21	33.1	-2.6	33.2	12.4	56.7*	44.0*	48.3*
Cc1ccc(S(=O)(=O)N2C[C@@H]3[C@H]4CC[C@H](C4)[C@@H]3[C@@H](C)[C@@H]2c2cn(Cc3ccccc3)c3ccc(F)cc23)cc1	19.5	0.7	30.6	-2.4	32.2	x	x
O=C(N/N=C\c1ccc([N+](=O)[O-])s1)C1COc2ccccc2O1 (centres undefined)	-11.6	-3.4	-10.9	-51.8	51.2*	55.1*	87.3*
COc1ccc(C(=O)C[C@@H]2OC3CCCCC3N2S(=O)(=O)c2ccc(C)cc2)cc1OC (some centres undefined)	x	0.8	x	x	x	x	x
CC(C)n1c(NCc2ccccc2O)nc2ccccc21	11.3	0.3	13.6	-3.0	-2.7	x	x
SMILES	tim10-1 inh	MPTP block	tim23-1 inh	TIM10 inh	Mdm2 MdmX PPI	Mdm2-MdmX conf	FLuc counter
CN1CCC(N(C)S(=O)(=O)c2ccc(NC(=O)c3ccc(S(=O)(=O)N(C)C)cc3)cc2)CC1	-11.4	0.4	-16.8	-15.4	-8.6	x	x
Cc1cc(=O)oc2cc(OCC(=O)N3c4ccccc4CC3C)ccc12 (centres undefined)	-5.7	-0.3	-4.9	6.9	50.6*	62.0*	46.3*
COc1ccc(NC(=O)Nc2ccc3nc([C@@H]4O[C@H](CO)[C@@H](O)[C@H](O)[C@H]4O)[nH]c3c2)cc1OC1CCCC1	x	0.1	x	x	x	x	x
COc1cc(-c2nnc(NC(=O)CCS(=O)(=O)c3ccc(F)cc3)o2)cc(OC)c1OC	16.7	-0.4	5.5	2.4	71.5*	69.2*	47.6*
COc1ccc(C(CC(=O)c2ccc(C)cc2)C(C#N)C#N)cc1OC (centres undefined)	37.8	1.3	41.5	34.6	55.7*	44.2*	47.0*
Cc1ccc(-c2cc(C(F)F)n3ncc(C(=O)N4CCc5ccccc54)c3n2)cc1	0.9	2.0	-31.7	-22.4	60.8*	64.2*	56.7*
COc1ccc(-c2oc3c(c2C(=O)OCCO)C(OCCCO)CCC3)cc1 (centres undefined)	x	-1.1	x	x	x	x	x
O=C(COC(=O)c1cc(S(=O)(=O)N2CCCCC2)ccc1N1CCOCC1)c1ccccc1Cl	x	-0.8	x	x	x	x	x
CCCC#Cc1ccc2c(c1)O[C@@H](CN(C)Cc1ccc3c(c1)OCO3)[C@H](C)CN([C@@H](C)CO)S2(=O)=O	x	-0.7	x	x	x	x	x
COc1ccc(/C=N/Nc2ncnc3c2[nH]c2ccc(C)cc23)c(OC)c1OC	-0.7	11.1	-1.7	1.6	77.0*	52.9*	10.3
COc1cnc(-c2ccccn2)nc1N(C)c1ccccc1	-30.8	-0.5	10.0	23.3	79.8*	76.8*	56.2*
CNCC[C@@H](Oc1ccc(C(F)(F)F)cc1)c1ccccc1	-5.8	x	6.6	13.3	50.4*	28.2	x
CCCCCn1c2c(c(=N)c3ccccc31)CCC2	2.1	9.4	-12.0	-9.6	59.5*	30.7	x
Cc1ccc(C(=O)Nc2ccccc2C(=O)N2CC(C)OC(C)C2)cc1 (centres undefined)	x	-1.0	x	x	x	x	x
COc1ccc(Nc2nnc(SC(C(=O)Nc3cc(C)ccc3C)c3ccccc3)s2)cc1 (centres undefined)	10.9	5.5	1.7	11.5	83.9*	4.7	x
COC(=O)c1ccc2nc(NC(=O)C(C)C)sc2c1	37.8	-0.4	33.0	27.5	-72.6	x	x
CCOC(=O)N1CCC(N(CCCOC)C(=O)Nc2ccc(CC)cc2)CC1	-5.2	-0.5	17.5	16.0	2.5	x	x
Cc1ccc(-c2cc(N)n(-c3ccccc3)n2)cc1	1.0	0.7	12.7	6.8	-174.4	x	x
O=C(Cn1cnc2c(OCc3ccccc3)ncnc21)N[C@H](CO)Cc1cc2ccccc2[nH]1	3.0	1.0	11.1	2.0	50.6*	8.2	x
